The text below walks through data of PubChem BioAssay (NCI).

This is part of a sample that, as a whole, favours compounds with a hit. Of some 83,000 tested, about 20% had one in any assay.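 For each line, cells grew in 96-well plates with the test compound present at a single concentration for 48 hours.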 A number with no mark means an inactive call. Calls of active or inactive are those of the source. How the source made its calls: active means growth percent below 10; inactive means the rest.

What all share (experiment): NCI-60 one-dose screen, 48 h (100 = growth as untreated, 0 = no growth, -100 = all killed)
Holding throughout (conditions): 10 µM unless noted

Experiment [1] deals with T-47D breast.
In experiment [2] the test system is BT-549 breast.
Experiment [3] relates to MDA-MB-435 melanoma.
The subject of experiment [4] is SW-620 colon.
For experiment [5], the system named is MCF7 breast.
Experiment [6] relates to HCT-116 colon.
Experiment [7] concerns HCC-2998 colon.
Experiment [8] relates to KM12 colon.

`COc1ccc(-c2cc(-c3ccc(Nc4nc(Nc5ccc(Cl)cc5)nc(Nc5ccc(Cl)cc5)n4)cc3)nc(N)c2C#N)cc1`: the growth in experiment [1] is 3.86% (active); in experiment [2] it was -55.3% (active); in experiment [3], -1.59% (active); in experiment [4], -3.93% (active); in experiment [5], 32.4%; in experiment [6], 20.2%. Also, the growth in experiment [7] is -8.77% (active); in experiment [8], 27.7%.

On to `COC1=CC(=O)C[C@@H](C)[C@]12Oc1c(Cl)c(OC)cc(OC)c1C2=O`, for which the growth in experiment [1] is 105%; in experiment [2] it was 78.3%; in experiment [3] it was 1.96% (active); in experiment [4], 81.5%; in experiment [5] it was 85.2%; in experiment [6], 92.4%. Besides, the growth was 75.5% in experiment [7] and 65.5% in experiment [8].

For `Cc1ccc2nc(NC(=O)CSc3nc(-c4ccccc4)c(C#N)c(=O)n3Cc3ccccc3)sc2c1`, the growth was -80.8% (active) in experiment [1]; 89.3% in experiment [2]; 45.7% in experiment [3]; 87.4% in experiment [4]; 86.2% in experiment [5]; 95.9% in experiment [6]. The growth was 118% in experiment [7] and 90.6% in experiment [8].

For the molecule `Cc1cc(NCc2cc(Nc3ccnc4cc(Cl)ccc34)ccc2F)nc(N2CCN(c3ccccc3)CC2)n1`, the growth in experiment [1] is 24.5%; in experiment [2] it was 70.1%; in experiment [3], 38.8%; in experiment [4], 46.1%; in experiment [5], 23.9%; in experiment [6], 1.74% (active). Further, the growth in experiment [7] is 28.2%; in experiment [8], 69.2%.

`O=c1cc(C2NNC(=S)N2)c2ccc3ccccc3c2o1` (centres undefined): the growth in experiment [1] was 73.1%; in experiment [2], 94%; in experiment [3], 102%; in experiment [4], 92.2%; in experiment [5], 86.9%; in experiment [6] it was 95.4%. The growth is 113% in experiment [7] and 100% in experiment [8].

On to `COc1ccc(C2C(c3nn[nH]n3)=C(N)Oc3c2ccc2ccccc32)cc1` (centres undefined), for which the growth in experiment [1] was 64.4%; in experiment [2], 72%; in experiment [3], -26.6% (active); in experiment [4] it was 29.3%; in experiment [5], 33.1%; in experiment [6] it was 55.7%. The growth is 97.7% in experiment [7] and 50.2% in experiment [8].

`COc1ccc(-c2ccc3c(c2)sc2nc(-c4ccc(F)cc4)cn23)cc1`: the growth was 55.1% in experiment [1]; 105% in experiment [2]; 74.3% in experiment [3]; 98.8% in experiment [4]; 33.3% in experiment [5]; 42.3% in experiment [6]. Moreover, the growth in experiment [7] was 29.3%; in experiment [8], 64.8%.

On to `Cc1cccc(Cc2cnc(NC(=O)c3ccc4nnsc4c3)s2)c1`, for which the growth in experiment [1] is 57.8%; in experiment [2], 105%; in experiment [3] it was 82.7%; in experiment [4], 80.5%; in experiment [5], 95%; in experiment [6], 87.7%. Besides, the values for the growth in experiment [7] and in experiment [8] were 87.5% and 77.9%, respectively.

Regarding `COc1ccc(N2CCN(c3nc(-c4cc(OC)c(OC)c(OC)c4)nc4ccccc34)CC2)cc1`, the growth was 45.4% in experiment [1]; 39.9% in experiment [2]; 67.1% in experiment [3]; 85.6% in experiment [4]; 83.3% in experiment [5]; 70% in experiment [6]. Moreover, the growth is 95.1% in experiment [7] and 70% in experiment [8].

With `CCOC(=O)/C=C/c1cc2cc(-c3csc4ccccc34)ccc2[nH]1`, the growth in experiment [1] is 55%; in experiment [2] it was 69.6%; in experiment [3], -10.4% (active); in experiment [4], 46.4%; in experiment [5], 34.6%; in experiment [6], 60.1%. The growth in experiment [7] was 33.4%; in experiment [8] it was 23.2%.

Turning to `COc1ccc2c(c1)O/C(=C/c1ccc(OCC(=O)c3ccccc3)cc1)C2=O`, the growth was 97.4% in experiment [1]; 119% in experiment [2]; 87% in experiment [3]; 131% in experiment [4]; 118% in experiment [5]; 94.1% in experiment [6]. Moreover, the growth in experiment [7] was 114%; in experiment [8] it was 105%.

Turning to `CCC(CO)Nc1nc2ccc(Cl)cc2c2ccccc12` (centres undefined), the growth in experiment [1] is 59.5%; in experiment [2], 70.6%; in experiment [3], 58%; in experiment [4], 79.7%; in experiment [5], 72.7%; in experiment [6] it was 71.5%. Moreover, the growth in experiment [7] is 54.9%; in experiment [8], 45.7%.

As for `N#CCN1C(=O)C2C3=C(CCCC3)SC2N=C1CN1CCCC1` (centres undefined), the growth is 97.2% in experiment [1]; 114% in experiment [2]; 105% in experiment [3]; 95.3% in experiment [4]; 109% in experiment [5]; 94.2% in experiment [6]. Further, the growth was 96.9% in experiment [7] and 109% in experiment [8].

Turning to `COc1cccc(Nc2nccc(Nc3ccc4[nH]ncc4c3)n2)c1`, the growth in experiment [1] is -51.9% (active); in experiment [2] it was -15.9% (active); in experiment [3] it was -78.4% (active); in experiment [4], -69.3% (active); in experiment [5], -50.6% (active); in experiment [6], -87% (active). Moreover, the growth was -7.35% (active) in experiment [7] and -44.3% (active) in experiment [8].

In the case of `NC(=S)N/N=C/Cc1ccccc1`, the growth in experiment [1] was 49.3%; in experiment [2] it was 119%; in experiment [3], 124%; in experiment [4] it was 102%; in experiment [5], 21.5%; in experiment [6] it was 6.31% (active). Also, the growth in experiment [7] was 113%; in experiment [8] it was 107%.

As to `COCCc1ccc(OCC(O)CNC(C)C)cc1` (centres undefined), the growth in experiment [1] was 102%; in experiment [2] it was 94.2%; in experiment [3] it was 97.4%; in experiment [4], 105%; in experiment [5] it was 101%; in experiment [6] it was 101%. Also, the growth in experiment [7] was 102%; in experiment [8], 105%.

With `Cc1c(Cl)cc(-n2c(=O)c3ccccc3c3ccccc3c2=O)cc1Cl`, the growth in experiment [1] was 93.9%; in experiment [2] it was 89.8%; in experiment [3], 104%; in experiment [4], 109%; in experiment [5], 98%; in experiment [6], 101%. The growth in experiment [7] is 95.5%; in experiment [8], 111%.

In the case of `COC(=O)/C=C1\S/C(=N\NS(=O)(=O)c2ccc(C)cc2)N(c2ccccc2)C1=O`, the growth in experiment [1] is 99.2%; in experiment [2], 115%; in experiment [3] it was 102%; in experiment [4], 106%; in experiment [5], 94.5%; in experiment [6], 103%. Also, the figures for the growth in experiment [7] and in experiment [8] were 121% and 101%, respectively.

With `c1ccc2c(c1)nc(CN1CCOCC1)n1cc(N3CCCC3)nc21`, the growth in experiment [1] is 95.6%; in experiment [2], 100%; in experiment [3], 106%; in experiment [4], 99.7%; in experiment [5], 96.5%; in experiment [6], 93.5%. Besides, the results for the growth in experiment [7] and in experiment [8] were 99.8% and 99.1%, respectively.

Turning to `C=CC(=O)Nc1cccc(Oc2nccc(Nc3nnc(C4CC4)s3)n2)c1`, the growth was 95% in experiment [1]; 101% in experiment [2]; 99.5% in experiment [3]; 93.3% in experiment [4]; 82% in experiment [5]; 101% in experiment [6]. Besides, the growth is 102% in experiment [7] and 97.5% in experiment [8].

In the case of `CCN(CC)CCn1nc2c3c(cccc3c1=O)-c1ccccc1-2`, the growth in experiment [1] is 9.48% (active); in experiment [2], 59.3%; in experiment [3], 39.7%; in experiment [4] it was 14.3%; in experiment [5], 4.36% (active); in experiment [6] it was 16.3%. The growth was 34.7% in experiment [7] and 34% in experiment [8].

For `O=C(Nc1cccc2c(O)c(N=Nc3ccc(S(=O)(=O)Nc4nccs4)cc3)cc(N=Nc3ccc(S(=O)(=O)Nc4nccs4)cc3)c12)C(Cl)Cl`, the growth was 88.3% in experiment [1]; 87.3% in experiment [2]; 106% in experiment [3]; 42% in experiment [4]; 57.8% in experiment [5]; 71.8% in experiment [6]. Moreover, the growth in experiment [7] is 107%; in experiment [8], 59%.

Take `Cc1cc(O)c(C2=NN(c3ccc(S(N)(=O)=O)cc3)C(c3ccccc3Cl)C2)cc1Cl` (centres undefined): the growth was 18.3% in experiment [1]; 104% in experiment [2]; 8.16% (active) in experiment [3]; -27.4% (active) in experiment [4]; 0.899% (active) in experiment [5]; -90.4% (active) in experiment [6]. For the same molecule, the growth in experiment [7] is -39.4% (active); in experiment [8], -37% (active).

In the case of `O=C(COc1ccc(/C=C2\Oc3ccccc3C2=O)cc1)c1ccc(Cl)cc1`, the growth in experiment [1] was 98.5%; in experiment [2], 121%; in experiment [3], 90.7%; in experiment [4], 115%; in experiment [5] it was 95.3%; in experiment [6], 88.5%. The growth was 97.4% in experiment [7] and 98.5% in experiment [8].

As to `COc1cc(-c2nc(N3CCN(C)CC3)c3ccccc3n2)cc(OC)c1OC`, the growth in experiment [1] was 65.3%; in experiment [2], 84.7%; in experiment [3], 0% (active); in experiment [4], 53.3%; in experiment [5], 29.5%; in experiment [6], 31.9%. Also, the growth in experiment [7] was 88.4%; in experiment [8], 53.4%.

Take `O=c1[nH]nc(-c2ccccc2)c2c(-c3ccccc3)onc12`: the growth in experiment [1] was 20.1%; in experiment [2] it was 22.8%; in experiment [3], 16.7%; in experiment [4] it was 22.2%; in experiment [5] it was 25.6%; in experiment [6], 35.7%. Also, the growth in experiment [7] is 35.1%; in experiment [8], 29.8%.

Take `Cc1ccc(-n2c(-c3ccccc3)c(-c3ccccc3)c3c(SCC(=O)n4[nH]c(N)cc4=O)ncnc32)cc1`: the growth is 76.6% in experiment [1]; 99% in experiment [2]; 106% in experiment [3]; 90.3% in experiment [4]; 86.7% in experiment [5]; 78.2% in experiment [6]. The values for the growth in experiment [7] and in experiment [8] were 113% and 98.1%, respectively.

Turning to `N#Cc1c(N)nc(NCCO)nc1-c1ccc(F)cc1`, the growth is 79.7% in experiment [1]; 98.6% in experiment [2]; 104% in experiment [3]; 99.8% in experiment [4]; 97.3% in experiment [5]; 93.7% in experiment [6]. Besides, the growth in experiment [7] was 105%; in experiment [8], 103%.
